Assay outcomes: PubChem, National Center for Advancing Translational Sciences (NCATS)
HSD17B inh – qHTS Assay for Inhibitors of HSD17B4, hydroxysteroid (17-beta) dehydrogenase 4 | AID 893, 2007 | 75,000 tested, 7.6% active | Potency, µM (doses to about 57.1 µM), for the others: at the highest dose activity change, negative = inhibition, most hits filed as inhibitors | recombinant HSD17B10, NADH fluorescence kinetic | 3-hydroxyacyl-CoA dehydrogenase type-2 (Homo sapiens), Q99714;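 note: the protocol describes HADH2 (HSD17B10) and not the HSD17B4 of the title; potency is the fitted concentration of half-maximal effect; % is set by controls: 0 for no effect and ±100 for the full control effect; nearly all actives have a fitted effect of over 70% in size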
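His-tagged E. coli-expressed HADH2 at 20 nM in 100 mM Tris-HCl pH 9.0 with 0.01 % Tween-20, preincubated 15 min with compound at room temperature. Reaction with 1 mM NAD+ and 90 uM beta-hydroxybutyryl coenzyme A; NADH fluorescence (360/450 nm) read kinetically over 4 min, last minus first point.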
CRE-bla Fsk – Cell signaling CRE-BLA (Fsk stim) | AID 662, 2007 | 71,000 tested, 2.5% active | Potency, µM (doses to about 38.2 µM), for inactives: at the highest dose activity change, negative = inhibition, hits mostly activators | CHO CRE-bla reporter (cAMP response element driving beta-lactamase), forskolin EC10, beta-lactamase ratio; active = well fitted activation curve with a large enough effect in the signal ratio, with a control signal flat, not every such curve was filed as active; inconclusive = small, poorly fitted or top-dose-only effect, or effect the other way, or a change in a side signal; the % refers to the signal ratio; note: potency is the fitted concentration of half-maximal effect; % of control where 0% means no effect
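CRE-bla CHO reporter cells treated with compound titration plus EC10 NKH 477 (water-soluble forskolin), incubated 3 h at 37 °C; CCF4 loading 2 h at room temperature, 460/530 nm emission ratio read, AC50 values derived for positive or negative modulators.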
HADH2 inhib – qHTS Assay for Inhibitors of HADH2 (Hydroxyacyl-Coenzyme A Dehydrogenase, Type II) | 3-hydroxyacyl-CoA dehydrogenase type-2 (Homo sapiens), Q99714 | recombinant HADH2, NADH fluorescence, beta-hydroxybutyryl-CoA | Potency, µM (series often up to 57.1 µM), for inactives: top-dose activity change, negative = inhibition, most hits filed as inhibitors | 73,000 tested, 3.4% active | AID 886, 2007; note: potency is the fitted concentration of half-maximal effect; % is set by controls: 0 for no effect and ±100 for the full control effect; nearly all actives have a fitted effect of over 60% in size
Target sequence (Q99714 whole entry, looked up, one chain of several): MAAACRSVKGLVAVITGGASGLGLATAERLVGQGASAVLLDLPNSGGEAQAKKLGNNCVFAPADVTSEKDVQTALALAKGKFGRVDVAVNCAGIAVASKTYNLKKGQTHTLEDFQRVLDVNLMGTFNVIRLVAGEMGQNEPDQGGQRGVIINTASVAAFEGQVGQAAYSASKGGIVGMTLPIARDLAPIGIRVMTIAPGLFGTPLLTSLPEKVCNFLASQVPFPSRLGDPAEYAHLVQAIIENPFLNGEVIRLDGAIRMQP
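Buffer 100 mM Tris-HCl pH 9.0/0.01% Tween-20; HADH2 20 nM; NAD+ 1 mM; beta-hydroxybutyryl-CoA 90 uM (all final). 15 min cpd preincubation, RT.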
4MU fluor – qHTS Assay for Spectroscopic Profiling in 4-MU Spectral Region. 59,000 tested, 11% active. max dye-equivalent concentration, M. compound autofluorescence, 340/450 nm, 4-MU equivalents; active compounds read high; in the data active = max dye-equivalent concentration above about 10 nM; inconclusive = mostly about 1.1 nM to 9.6 nM
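Compounds in 100 mM Tris, pH 8.0, sat 15 min at room temperature before fluorescence was read at 340 nm excitation/450 nm emission; a per-plate six-point 4-MU standard curve converted signals to dye-equivalent concentration at each compound concentration.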
A350 autofl – qHTS Assay for Spectroscopic Profiling in A350 Spectral Region | Compound autofluorescence, 340/450 nm, Alexa 350 dye-equivalents; active compounds read high | max dye-equivalent concentration, M | 59,000 tested, 11% active | AID 590, 2007; in the data active = max dye-equivalent concentration above about 10 nM; inconclusive = mostly about 1.1 nM to 9.6 nM
AID923 – qHTS Assay for Allosteric/Competitive Inhibitors of Caspase-1: Spectroscopic Profiling in AFC Spectral Region | AID 923, 2007 | compound fluorescence, AFC spectral region (405/520 nm) | 75,000 tested, 1.1% active | Potency, µM (top dose mostly 57.5 µM), for inactives: at the highest dose fluorescence increase, hits mostly activators; note: potency is the fitted concentration of half-maximal effect; 0% is about no effect
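Baseline compound fluorescence (AFC region, 405 nm ex/520 nm em) taken from the intercept of kinetic reads with 50 nM caspase-1 and 5 uM Ac-WEHD-AFC; normalized to an on-plate AFC standard curve; compounds titrated up to 57 uM.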
CHO via 24h – Cell Viability - CRE-beta lactamase CHO cell - 24 hr assay; shares compounds with CRE-bla Fsk; CRE-bla CHO viability, ATP luminescence, 24 h; activity, negative = viability loss, % at 46.1 µM; 120 tested, under 10 active
CHO tox 40h – Cell Viability - CRE-beta lactamase CHO cell - 40 hr assay; shares compounds with CRE-bla Fsk; CRE-bla CHO viability, ATP luminescence, 40 h; Potency, µM, for the others: max response, usual class: inhibitors; 120 tested, under 10 active; AID 906, 2007
CRE-luc potent – Confirmation Concentration-Response Assay for Cell signaling CRE-BLA (Fsk stim) - HEK293 CREB Luciferase. shares compounds with CRE-bla Fsk. HEK293 CRE-luc2P, NKH477 EC10 potentiation, luminescence, 4 h. Potency, µM (series often up to 38.3 µM), for inactives: at the top dose activity, positive = activation, most hits filed as activators. 120 tested, 80% active. AID 907, 2007
Numbers without * were called inactive; i = inactive; ? = inconclusive; . = not tested or not shown. This is a sample that favours compounds with a hit; in the whole collection about 14% have one here. Unless noted, calls come from the whole dose curve; as a rule, active = well fitted curve in the direction sought with a large enough effect; inconclusive = small, poorly fitted or top-dose-only effect, or another doubt; inactive = no such curve, though single readings can be large; an effect the other way counts as inactive or inconclusive.

SMILES | HSD17B inh | CRE-bla Fsk | HADH2 inhib | 4MU fluor | A350 autofl | AID923 | CHO via 24h | CHO tox 40h | CRE-luc potent
C=CCn1c(SCC(=O)Nc2sccc2C(N)=O)nc2sc(C)c(C)c2c1=O | ? | 2µM* | 12% | i | i | 1% | ? | ? | 4µM*
CC1=CC(c2ccccc2)n2nc(N3C(=O)c4ccccc4C3=O)nc2N1 (stereo unspecified) | -11% | ? | -2% | ? | ? | 2% | . | . | .
Cc1noc(C)c1CSc1nc2sc(C)c(C)c2c(=O)n1-c1ccccc1 | 5% | ? | 18% | i | i | 0% | . | . | .
O=C(Nc1ccc2c(c1)oc1ccccc12)c1ccc2c(c1)OCO2 | ? | 2% | 3% | i | i | -2% | . | . | .
Cc1cc(-c2ccco2)n(CC(=O)NCCN(C)C)n1 | 7% | -2% | 7% | . | . | 0% | . | . | .
COc1cc(C2NC(=O)NC(C)=C2C(=O)OC(C)(C)C)ccc1OCC(N)=O (stereo unspecified) | -5% | -4% | 11% | i | i | 2% | 7 | -2% | 13µM*
O=C(O)CCCNC1=NCCC1 | 1% | -3% | -6% | . | . | -1% | . | . | .
c1ccc2[nH]c(CSc3ncnc4c3oc3ccccc34)nc2c1 | 32% | ? | 6% | i | i | 5% | -18 | ? | 0.79µM*
Fc1ccc(C2=Nn3c(Cc4ccccc4)nnc3SC2)cc1 | 5% | 16% | ? | i | i | -2% | -5 | -10% | 13µM*
CCOC(=O)C(Cc1ccc(O)cc1)NC(C)=O (stereo unspecified) | 5% | . | . | . | . | -3% | . | . | .
Cn1nc(-c2ccc(N3CCOCC3)c(NS(=O)(=O)c3ccccc3)c2)c2ccccc2c1=O | 4% | 2µM* | -3% | i | ? | -1% | ? | ? | ?
CCc1nc2nc(C)cc(Nc3cccc(C(F)(F)F)c3)n2n1 | -13% | 4µM* | -2% | i | i | 0% | -17 | -28% | 13µM*
CCCS(=O)(=O)N1CCc2cc(OC)c(OC)cc2C1 | 1% | ? | 4% | i | i | -1% | . | . | .
CCCC(c1nnnn1CCc1ccccc1)N1CCN(C(=O)c2ccco2)CC1 (stereo unspecified) | -2% | -9% | 1% | i | i | 2% | . | . | .
COc1cc(-c2nnc3sc(C4CCCCC4)nn23)cc(OC)c1OC | -28% | 1µM* | -5% | i | i | -3% | ? | ? | 0.13µM*
Cc1cc2cc(CN(Cc3ccc4c(c3)OCO4)C(=O)c3ccco3)c(=O)[nH]c2cc1C | ? | ? | -14% | ? | ? | 2% | . | . | .
COc1ccc(CNC(=O)CN(c2cc(C)cc(C)c2)S(=O)(=O)c2c(C)noc2C)cc1 | 3% | -2% | ? | . | . | 1% | . | . | .
CCn1c2ccccc2c2nnc(SCc3cc(=O)n4ccsc4n3)nc21 | -1% | 1µM* | 4% | i | i | 0% | -15 | ? | 5µM*
Cc1sc2nc(C(C)Sc3nnc(C)n3-c3ccccc3)[nH]c(=O)c2c1C (stereo unspecified) | -4% | -4% | -19% | ? | ? | 4% | . | . | .
CN(C)c1nc(N)nc(CSc2n[nH]c(-c3ccccc3)n2)n1 | -2% | 1.6µM* | -8% | i | i | -2% | -6 | -28% | 13µM*
COc1c(O)cccc1O | -4% | . | . | . | . | -1% | . | . | .
O=C(Nc1ccc(-c2cn3ccsc3n2)cc1)c1ccc(F)c(S(=O)(=O)N2CCOCC2)c1 | 35% | 1.6µM* | 90% | ? | ? | 0% | ? | -22% | 2.8µM*
O=S(=O)(NCc1ccccc1)c1ccc2c(c1)OCCO2 | 2% | 0% | 2% | i | i | -1% | . | . | .
CN(C)CCSc1nnc(-c2ccccc2)o1 | 8% | -1% | 8% | i | i | -1% | . | . | .
Cc1ccc(-c2nnc(COc3cccc(-n4cnnn4)c3)o2)cc1 | -3% | 6% | 5% | i | i | 0% | . | . | .
SMILES | HSD17B inh | CRE-bla Fsk | HADH2 inhib | 4MU fluor | A350 autofl | AID923 | CHO via 24h | CHO tox 40h | CRE-luc potent
CCOC(=O)c1cnc2c(cnn2CC)c1NN=C(C)C | ? | 1µM* | ? | 3.2e-08M* | 2e-08M* | 0% | -18 | ? | 3.2µM*
COc1cccc(NC(=O)CSc2nnc(C)s2)c1 | 4% | -17% | 10% | i | i | 1% | . | . | .
c1cnc(N2CCN(c3nc4ccccc4n4cnnc34)CC2)nc1 | 4% | 2.5µM* | ? | i | i | -1% | -19 | ? | 7.9µM*
CCOC(=O)c1[nH]c2ccc(Br)cc2c1NC(=O)CNC | . | . | . | i | i | . | . | . | .
Cc1nc(SCc2nc3ccccc3[nH]2)c2oc3ccccc3c2n1 | ? | 0.016µM* | 8% | i | i | 7% | 16 | 2% | 1µM*
CCOc1ccc(C2=Nn3c(nnc3-c3ccccc3)SC2)cc1Cl | 5% | 0.079µM* | -10% | i | i | 0% | -5 | -8% | 1.6µM*
